Data reported in PubChem BioAssay AID1053118 (Broad Institute, 2014).
Measured potencies and affinities stand elsewhere. Calls of active or inactive are those of the source.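 Rule for the calls: active = fitted half-maximal concentration for ATP signal loss at most twice the top valid dose; inconclusive = flat curve between -70 and -30%, or an invalid fit; inactive = flat within ±30%, wrong direction, or potency past limit.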

Assay: viability loss in HepG2 hepatoma cells – cell-based, cherry-picks, set 5, cytotoxicity control, dose response (AID 1053118)
Settings: ATP luminescence, 72 h; series mostly up to 26 µM

SMILES	outcome
CN1c2ccc(-c3ccccc3)cc2[C@H]2[C@H](CCN2C(=O)CN2CCOCC2)[C@H]1CO	inactive
C[C@H](O)C#Cc1ccc2c(c1)O[C@H](CN(C)C)[C@@H](C)CN([C@H](C)CO)S2(=O)=O	inactive
CO[C@H]1CN(C)C(=O)c2cc(NC(=O)Nc3ccc(Cl)c(Cl)c3)ccc2OC[C@@H](C)NC[C@@H]1C	inactive
COC(=O)C[C@H]1CC[C@@H]2[C@@H](COc3ccc(NC(=O)Cc4cccs4)cc3C(=O)N2C)O1	inactive
O=C(c1cccnc1)N1C[C@H]2[C@@H](c3ccccc31)[C@H](CO)N2CC1CCCC1	inactive
N#Cc1ccc(-c2ccc3c(c2)[C@@H]2[C@@H](CCN2S(=O)(=O)c2cccc(F)c2)[C@H](CO)N3)cc1	inactive
O=C(OCC(O)C(O)COC(=O)c1ccccc1)c1ccccc1 (centres undefined)	inactive
Cc1ccc(S(=O)(=O)N2CC[C@@H]3[C@H](CO)Nc4ccc(-c5cccc(C(=O)N(C)C)c5)cc4[C@@H]32)cc1	inactive
COCC(=O)Nc1ccc2c(c1)C(=O)N(C)[C@@H]1CC[C@H](CC(=O)NCc3ccccc3Cl)O[C@@H]1CO2	inactive
